The text below walks through data of PubChem BioAssay.

The subject of test [1] is Wnt5a (protein binding on small-molecule microarray). The experiment in a line: Wnt5a binders on small-molecule microarray, primary screen, biophysical, 635/667 nm fluorescence (AID 1142).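 Also: fluorescence read at 667 nm with signal to noise per printed feature.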 Particulars: 635 nm fluorescence, higher = more signal.
Test [2] can be described thus: cell viability in Huh7 cells, primary screen, cytotoxicity control for HCV replication inhibitor project, CellTiter-Glo luminescence, basal, 48 h (AID 1143).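 Also: Huh7 hepatoma cells carrying a hepatitis C replication reporter with no stimulus; test concentration not given here.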 Particulars: Huh7 HCV replicon, higher = more signal, called active from +8 up or from −8 down. Background: In ATP-based viability assays light output follows the ATP content of the culture.
The nature of test [3]: P. aeruginosa biofilm formation inhibitors, primary screen, PAO1 strain, BacTiter-Glo luminescence, LB-PBS (AID 1144). The following applies: 12 h, higher = more signal.
Test [4] is described as follows: CREB reporter modulators without forskolin, primary screen, cell-based, PC12, CRE-LacZ reporter, unstimulated (AID 1145). The following applies: no forskolin, luminescence, 4.5 h, higher = more signal, called active from +8 up or from −8 down.
Test [5] in a line: CREB reporter modulators under forskolin, primary screen, cell-based, PC12, CRE-LacZ reporter, forskolin-stimulated (AID 1146).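 Also: PC12 cells with 6xCRE LacZ reporter stimulated by forskolin 10 µM; beta-galactosidase reporter signal reflecting CREB driven transcription.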 Particulars: luminescence, 4.5 h, higher = more signal, called active from +8 up or from −8 down.
Test [6] deals with Streptavidin (Streptomyces avidinii) (UniProt P22629). The experiment in a line: streptavidin binders on small-molecule microarray, primary screen, artefact control for SMM compound annotation, biophysical, 635/667 nm fluorescence (AID 1147).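 Also: signal reflects streptavidin binding to arrayed compounds as a control protein.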 The following applies: streptavidin binding, higher = more signal.
The nature of test [7]: small-molecule binders of probe aInhba, primary screen, biochemical, small-molecule microarray, 635/667 nm fluorescence (AID 1148).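 Also: score merges 667nm spot fluorescence with signal-to-noise for antibody binding to printed compounds.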 The following applies: higher = more signal.
Test [8] has as its target Torsin-1A (Homo sapiens) (UniProt O14656). Nature of the test: torsin A binders from cell lysate, primary screen, small-molecule microarray, wild-type, 635/667 nm (AID 1149). Particulars: COS7 hTOR1A-WT lysate, 635 nm fluorescence, higher = more signal.
The target is the same in test [9]. The experiment in a line: small-molecule binders of mutant TOR1A in lysate, primary screen, cell lysate, small-molecule microarray, COS7 lysate, 635/667 nm fluorescence (AID 1150).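 Also: score pools 667 nm emission and signal to noise measuring lysate protein binding.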 Particulars: COS7 hTOR1A mutant lysate, 635 nm fluorescence, higher = more signal.
In test [10] the test system is Sonic hedgehog protein (Shh). Nature of the test: small-molecule binders of Shh protein, primary screen, biochemical, small-molecule microarray, 635/667 nm fluorescence (AID 1151).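 Also: Shh protein binding to compounds spotted on small-molecule microarray slides; score combines spot fluorescence intensity with signal-to-noise across triplicate slides.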 Particulars: small-molecule microarray binding, 635 nm fluorescence; higher = more signal.

Each structure is given as a SMILES string. The source made the active and inactive calls. Unless noted, no rule for the calls is given here.

Chain of Streptavidin (Streptomyces avidinii) (P22629 whole entry, looked up): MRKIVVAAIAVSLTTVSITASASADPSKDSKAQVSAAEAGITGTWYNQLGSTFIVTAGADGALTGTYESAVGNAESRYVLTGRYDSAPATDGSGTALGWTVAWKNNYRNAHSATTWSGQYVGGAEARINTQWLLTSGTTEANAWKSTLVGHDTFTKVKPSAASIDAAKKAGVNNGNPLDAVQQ
Chain of Torsin-1A (Homo sapiens) (O14656 whole entry, looked up): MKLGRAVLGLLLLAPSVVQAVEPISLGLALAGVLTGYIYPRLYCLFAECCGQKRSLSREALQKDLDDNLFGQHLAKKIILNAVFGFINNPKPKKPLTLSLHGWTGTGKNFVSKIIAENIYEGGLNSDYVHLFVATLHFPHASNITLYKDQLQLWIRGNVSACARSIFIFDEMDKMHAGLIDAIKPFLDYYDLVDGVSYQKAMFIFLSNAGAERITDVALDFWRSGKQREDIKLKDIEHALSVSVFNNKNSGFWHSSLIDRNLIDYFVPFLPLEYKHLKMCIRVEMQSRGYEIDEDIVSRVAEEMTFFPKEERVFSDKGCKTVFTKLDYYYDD

Turning to `CC(=O)OCC1C2CC[C@H]3C(OCc4ccc(F)cc4C(F)(F)F)OC[C@]4(C)[C@H]3C2=C(CN4C(=O)OC(C)(C)C)[C@H](C)C1COC(C)=O` (stereo not given in full), the composite z-score was 1.21 in test [1]; 1.16 in [6]; 0.196 in [7]; -0.172 with Torsin-1A (Homo sapiens) [8]; 1.67 with Torsin-1A (Homo sapiens) [9]; -1.24 in [10]. The z-score in test [2] was -1.87 (inactive); in test [3], -0.212 (inactive); in test [4], 0.0075 (inactive); in test [5], 1.85 (inactive).
For the compound `CCCC#C[Si](O[C@H](CC)c1cn(Cc2ccccc2)nn1)(C(C)C)C(C)C`, the composite z-score turned out to be 0.24 in test [1]; 1.72 in test [6]; 0.0541 in test [7]; 0.732 with Torsin-1A (Homo sapiens) [8]; 0.563 with Torsin-1A (Homo sapiens) [9]; 1.27 in test [10]. Also, the z-score is -1.01 (inactive) in test [2], 0.171 (inactive) in [3], -0.374 (inactive) in test [4] and 0.04 (inactive) in [5].
As to `CC1CC/C=C\[C@H]2OC34C=CCN(c5ccc6ccccc6c5)C(=O)[C@H]3N(C(C)CO)C(=O)[C@@H]4C2C(=O)O1` (stereo not given in full), the composite z-score is -0.786 in test [1]; -0.926 in test [6]; -0.0933 in test [7]; -0.538 with Torsin-1A (Homo sapiens) [8]; -1.15 with Torsin-1A (Homo sapiens) [9]; -0.254 in test [10]. In addition, the z-score was -0.0174 (inactive) in test [2], 0.282 (inactive) in [3], -0.0899 (inactive) in [4] and -0.0752 (inactive) in test [5].
For the compound `CC(C)=C1C(=O)C(c2ccccc2)=C2CN3C(=O)N(CCc4ccccc4)C(=O)[C@]3(C)[C@H]21`, the composite z-score in [1] is -0.0006; in test [6], 0.509; in test [7], -0.016; in the test with Torsin-1A (Homo sapiens) [8], -0.656; in the test with Torsin-1A (Homo sapiens) [9] it was -0.124; in [10], -0.223. Besides, the z-score in test [2] is -2.42 (inactive); in test [3] it was 0.64 (inactive); in test [4], 0.0177 (inactive); in [5] it was 0.839 (inactive).
With `COC(=O)[C@]1(CCC(=O)OC(C)(C)C)N=C(c2ccc(OCCCO)cc2)O[C@@H]1c1ccccc1N=[N+]=[N-]`, the composite z-score in [1] is 0.827; in test [6], -0.0444; in [7], -0.0658; in the test with Torsin-1A (Homo sapiens) [8] it was 0.154; with Torsin-1A (Homo sapiens) [9] it was 0.0612; in [10], 0.886. Further, the z-score in [2] was -2.64 (inactive); in [3], -0.192 (inactive); in [4], 0.834 (inactive); in [5] it was 0.154 (inactive).
Regarding `C=CCOC(=O)[C@H]1[C@@H]2C(=O)O[C@@H](c3ccccc3)[C@@H](c3ccccc3)N2[C@@H](c2ccc(OCCOC(=O)[C@H]3C[C@H]4C(=O)N[C@@H](CC(C)C)C(=O)N4[C@H]3c3ccc(O)cc3)cc2)[C@]12C(=O)Nc1ccccc12`, the composite z-score in test [1] is 0.809; in test [6], 0.137; in test [7] it was 0.0544; in the test with Torsin-1A (Homo sapiens) [8], 0.739; with Torsin-1A (Homo sapiens) [9] it was 1.18; in test [10] it was 2.06. The z-score in test [2] is -0.351 (inactive); in test [3], -1.22 (inactive); in test [4] it was -0.26 (inactive); in test [5], 0.146 (inactive).
For `COC(=O)C(CC#Cc1ccc2c(c1)[C@]1(C(=O)N2)[C@H](C(=O)N2CCc3cc(OC)c(OC)cc3C2)[C@H]2C(=O)O[C@H](c3ccccc3)[C@H](c3ccccc3)N2[C@@H]1c1ccccc1OCCO)C(=O)OC`, the composite z-score in [1] amounted to 0.345; in test [6] it was 1; in test [7] it was 0.0561; in the test with Torsin-1A (Homo sapiens) [8], 0.885; in the test with Torsin-1A (Homo sapiens) [9], 1.15; in test [10], 1.99. For the same compound, the z-score in test [2] was -2.91 (inactive); in test [3], -0.375 (inactive); in [4] it was -0.168 (inactive); in test [5] it was 0.214 (inactive).
Consider `C=CCC(OC(C)=O)[C@@H]1[C@@H](N(Cc2ccc(-c3cccc(C(F)(F)F)c3)o2)C(=O)c2ccc(-c3ccccc3)cc2)c2cc(OCCCO)ccc2N1C(=O)c1ccc2ccccc2c1` (stereo not given in full), for which the composite z-score in test [1] is -0.0266; in test [6] it was 0.177; in test [7], -0.0279; with Torsin-1A (Homo sapiens) [8], -0.756; with Torsin-1A (Homo sapiens) [9], -0.322; in [10] it was 1.57. In addition, the z-score in test [2] is -0.87 (inactive); in [3], -0.491 (inactive); in test [4] it was -0.477 (inactive); in [5], 0.308 (inactive).
In the case of `O=C(NC1CC1)[C@@H]1c2ccccc2C(=O)N(Cc2cc(C(F)(F)F)cc(C(F)(F)F)c2)[C@H]1c1ccc(CO)cc1`, the composite z-score was -0.0738 in [1]; 0.0581 in test [6]; -0.248 in [7]; -0.73 with Torsin-1A (Homo sapiens) [8]; -0.727 with Torsin-1A (Homo sapiens) [9]; 0.658 in [10]. The z-score in test [2] is -4.67 (inactive); in [3], 0.0176 (inactive); in test [4] it was 1.14 (inactive); in test [5], -1.05 (inactive).
As for `CN(C)CCCNC(=O)[C@@]1(C)c2ccccc2C(=O)N(Cc2ccc(OC(F)(F)F)cc2)[C@H]1c1ccc(CO)cc1`, the composite z-score was -0.13 in test [1]; -1.04 in test [6]; 0.0778 in [7]; -0.924 in the test with Torsin-1A (Homo sapiens) [8]; 0.332 in the test with Torsin-1A (Homo sapiens) [9]; 0.447 in [10]. For the same compound, the z-score is -2.14 (inactive) in test [2], -1.04 (inactive) in test [3], 1.06 (inactive) in [4] and -0.175 (inactive) in test [5].
In the case of `[N-]=[N+]=NCc1ccccc1[C@@H]1OC(c2ccc(OCCCO)cc2)=N[C@]1(Cc1ccccc1N=[N+]=[N-])C(=O)O`, the composite z-score is 1.04 in test [1]; 0.488 in [6]; 0.587 in [7]; 0.177 in the test with Torsin-1A (Homo sapiens) [8]; 0.585 with Torsin-1A (Homo sapiens) [9]; -0.379 in test [10]. The z-score was -2.25 (inactive) in [2], -1.09 (inactive) in test [3], 0.526 (inactive) in [4] and -0.638 (inactive) in test [5].
With `COCCOC(=O)N1C(=O)[C@@]2(c3cc(C#Cc4ccc(OC)cc4)ccc31)[C@H](c1ccc(OCCO)cc1)N1[C@H](c3ccccc3)[C@H](c3ccccc3)OC(=O)[C@H]1[C@@H]2C(=O)NC[C@H](O)c1ccccc1`, the composite z-score amounted to 0.316 in test [1]; 0.769 in [6]; 0.0301 in [7]; 0.677 with Torsin-1A (Homo sapiens) [8]; 0.603 with Torsin-1A (Homo sapiens) [9]; 1.5 in test [10]. Besides, the z-score in [2] was -1.07 (inactive); in test [3], -0.367 (inactive); in test [4] it was -0.463 (inactive); in test [5], 0.003 (inactive).
On to `NC(=O)N1C(=O)C2C(C1=O)C1C=C(CCCO)C2C(c2ccc(CN3CCCC3)cc2)N1Cc1sc2ccccc2c1Cl` (stereo not given), for which the composite z-score in test [1] was -0.24; in test [6], 0.558; in test [7] it was -0.268; in the test with Torsin-1A (Homo sapiens) [8], -0.174; with Torsin-1A (Homo sapiens) [9], 0.823; in test [10], 0.287. Moreover, the z-score in [2] is -3.46 (inactive); in test [3], 0.386 (inactive); in test [4], -0.0602 (inactive); in test [5], -1.08 (inactive).
In the case of `COC(=O)[C@@]1(Cc2ccc(F)cc2)[C@H]2c3cc(C(=O)N4CCCC4)n(CCc4ccccn4)c3C[C@H]2CN1C(=O)c1ccccc1`, the composite z-score in test [1] was -0.0942; in [6], 0.478; in test [7] it was 0.0889; with Torsin-1A (Homo sapiens) [8], -0.226; with Torsin-1A (Homo sapiens) [9], 0.783; in [10], 0.208. Besides, the z-score in test [2] was -0.619 (inactive); in test [3], -0.237 (inactive); in [4] it was 2.87 (inactive); in test [5], 0.245 (inactive).
